# In ChEMBL document CHEMBL3433997, “St. Jude Leishmania screening dataset” (2016):
# Legend:
# Format in all cases: functional
# [1] = molecular target: Solute carrier family 2, facilitated glucose transporter member 1 (Homo sapiens) (UniProt P11166); test: ST_JUDE_LEISH: Cytotoxicity at 2uM final concentration against transgenic Leishmania Mexicana promastigotes LmGLUT1 that are glucose transport deficient and complemented with the human glucose transporter GLUT1. Activity is measured by DNA content using SYBR green in vitro
# Chain of Solute carrier family 2, facilitated glucose transporter member 1 (Homo sapiens) (P11166 whole entry): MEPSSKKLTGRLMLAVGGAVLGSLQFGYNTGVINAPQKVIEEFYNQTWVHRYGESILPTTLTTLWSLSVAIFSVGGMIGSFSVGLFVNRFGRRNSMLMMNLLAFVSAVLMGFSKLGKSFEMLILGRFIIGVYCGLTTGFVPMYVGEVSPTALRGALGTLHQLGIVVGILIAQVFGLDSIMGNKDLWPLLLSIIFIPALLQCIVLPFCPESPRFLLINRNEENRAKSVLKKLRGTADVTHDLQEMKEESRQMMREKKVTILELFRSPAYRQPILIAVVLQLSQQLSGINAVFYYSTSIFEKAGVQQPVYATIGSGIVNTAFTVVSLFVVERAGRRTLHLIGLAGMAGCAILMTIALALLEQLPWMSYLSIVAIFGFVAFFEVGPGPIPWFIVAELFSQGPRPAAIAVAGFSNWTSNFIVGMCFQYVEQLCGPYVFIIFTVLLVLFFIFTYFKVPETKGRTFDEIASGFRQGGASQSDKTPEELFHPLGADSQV
# [2] = molecular target: Hexose transporter 1 (Plasmodium falciparum) (UniProt O97467); test: ST_JUDE_LEISH: Cytotoxicity at 2uM final concentration against transgenic Leishmania Mexicana promastigotes LmPfHT that are glucose transport deficient and complemented with the Plasmodium falciparum hexose transporter. Activity is measured by DNA content using SYBR green in vitro
# [3] = molecular target: Glucose transporter (Leishmania mexicana) (UniProt O61059); test: ST_JUDE_LEISH: Cytotoxicity at 2uM final concentration against transgenic Leishmania Mexicana promastigotes LmGT2 that are glucose transport deficient and complemented with the L. Mexicana glucose transporter 2. Activity is measured by DNA content using SYBR green in vitro
Structure (SMILES),inhibition [1],inhibition [2],inhibition [3]
O=C(Nc1ccc(Br)cc1)N(CCN1CCOCC1)CC(O)COc1ccc(Cl)c(F)c1 (stereo unspecified),-0.94%,-1.53%,1.5%
O=c1cc(N2CCNCC2)c(Cl)nn1Cc1ccc(NS(=O)(=O)c2ccc(Oc3ccccc3)cc2)cc1,1.25%,3.7%,1.23%
FC(F)(F)c1cccc(-c2cc(NCCCn3ccnc3)nc(-c3ccncc3)n2)c1,-3.57%,-1.14%,-0.33%
N=C(NCc1ccc(O)cc1)Nc1nc(-c2ccc(OCCCn3ccnc3)cc2)cs1,1.63%,0.11%,-3.09%
CC(C)OC(=O)c1cccnc1SCC(=O)Nc1ccc(C(F)(F)F)cc1Cl,1.58%,1.68%,3.79%
Cc1c(-c2cccc(C(C)(C)NCCCN3CCCCC3)c2)cnc(N)c1C,-0.39%,-0.25%,0.62%
O=C(NCCN1CCCC1)c1cccc(-c2ccc(-c3nc4cc(C(F)(F)F)ccc4[nH]3)cc2)c1,1.29%,0.34%,0.32%
